Experimental data: PubChem BioAssay (EPA / NIEHS)
Calls of active or inactive are those of the source. Rule for the calls: active = hit-call score of the fitted dose curve at least 0.9, where 1 is the maximum; inactive = score below 0.9.

What was measured:
Conditions in all cases: mRNA level, 48 h; actives raise or lower the signal
[1] = read-out: Glutamate-cysteine ligase catalytic (GCLC), GCLC (gene 2729); assay: LTEA_HepaRG_GCLC: Life Technologies and Expression Analysis (LTEA) Assay for Glutamate-cysteine ligase catalytic (GCLC) using HepaRG (AID 2283498)
Method in brief: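 Read-out is GCLC transcript level by Fluidigm-based TaqMan qRT-PCR, normalized to three housekeeping genes and fitted in both directions relative to 0.5% DMSO. Human HepaRG cells received chemicals for 48 h, up to 100 uM.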

[2] = read-out: growth arrest and DNA damage 45 (GADD45G), GADD45G (gene 10912); assay: LTEA_HepaRG_GADD45G: Life Technologies and Expression Analysis (LTEA) Assay for growth arrest and DNA damage 45 (GADD45G) using HepaRG (AID 2283499)
Method in brief: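 Differentiated human HepaRG cells in serum-free induction medium were exposed for 48 h to 8 half-log concentrations up to 100 uM in 0.5% DMSO, in duplicate. GADD45G mRNA was measured by TaqMan qRT-PCR, normalised to ACTB, GAPDH and POLR2A, and fitted bidirectionally against DMSO.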

[3] = read-out: Glutamate-cysteine ligase regulatory (GCLM), GCLM (gene 2730); assay: LTEA_HepaRG_GCLM: Life Technologies and Expression Analysis (LTEA) Assay for Glutamate-cysteine ligase regulatory (GCLM) using HepaRG (AID 2283500)
Method in brief: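 Human liver HepaRG cultures receive test chemicals for 48 hours at up to 100 uM in 0.5% DMSO. GCLM expression is measured by qRT-PCR and analysed for increases or decreases against vehicle.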

[4] = read-out: Glutathione S-transferase M3 (GSTM3), GSTM3 (gene 2947); assay: LTEA_HepaRG_GSTM3: Life Technologies and Expression Analysis (LTEA) Assay for Glutathione S-transferase M3 (GSTM3) using HepaRG (AID 2283501)
Method in brief: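 Differentiated HepaRG cells in serum-free induction medium were exposed in duplicate for 48 h to 8 half-log concentrations up to 100 uM in 0.5% DMSO. GSTM3 mRNA was measured by TaqMan qRT-PCR, normalized to ACTB/GAPDH/POLR2A, and fitted bidirectionally versus DMSO.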

[5] = read-out: Heat shock 70 kDa protein 1 (HSPA1A), gene 3303; assay: LTEA_HepaRG_HSPA1A: Life Technologies and Expression Analysis (LTEA) Assay for Heat shock 70 kDa protein 1 (HSPA1A) using HepaRG (AID 2283502)
Method in brief: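 HSPA1A induction in human HepaRG liver cells is measured after 48 h of chemical treatment (100 uM maximum, 0.5% DMSO vehicle). Expression comes from qRT-PCR normalized to endogenous controls.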

[6] = read-out: Hypoxia-inducible factor 1-alpha (Homo sapiens) (UniProt Q16665); assay: LTEA_HepaRG_HIF1A: Life Technologies and Expression Analysis (LTEA) Assay for Hypoxia-inducible factor 1 (HIF1A) Trancription factor using HepaRG (AID 2283503);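 note: HIF1A transcript by TaqMan qRT-PCR normalized to ACTB GAPDH and POLR2A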
Method in brief: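 HepaRG, 48 h exposure, 8-pt half-log series from 100 uM, 0.5% DMSO vehicle, duplicates. Readout: HIF1A transcript by qRT-PCR (Fluidigm array), housekeeping-normalised. Bidirectional curve fit vs DMSO baseline.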

[7] = read-out: 3-Hydroxy-3-Methylglutaryl-CoA Synthase 2 (HMGCS2), HMGCS2 (gene 3158); assay: LTEA_HepaRG_HMGCS2: Life Technologies and Expression Analysis (LTEA) Assay for 3-Hydroxy-3-Methylglutaryl-CoA Synthase 2 (HMGCS2) using HepaRG (AID 2283504)
Method in brief: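 Differentiated human HepaRG cells were exposed in duplicate for 48 h in serum-free induction medium to eight concentrations (top 100 uM, half-log steps, 0.5% DMSO). HMGCS2 mRNA was quantified by TaqMan qRT-PCR, normalised to ACTB, GAPDH and POLR2A, then fitted bidirectionally against DMSO.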

HGF (gene 3082) = assay: LTEA_HepaRG_HGF: Life Technologies and Expression Analysis (LTEA) Assay for Hepatocyte Growth Facto (HGF) using HepaRG (AID 2283505)
Method in brief: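 Differentiated human HepaRG cells in serum-free induction medium were exposed in duplicate for 48 h to eight concentrations (top 100 uM, half-log steps, 0.5% DMSO). HGF mRNA was quantified by qRT-PCR, normalized to ACTB, GAPDH and POLR2A.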

[8] = read-out: Intercellular Adhesion Molecule 1 (ICAM1), ICAM1 (gene 3383); assay: LTEA_HepaRG_ICAM1: Life Technologies and Expression Analysis (LTEA) Assay for Intercellular Adhesion Molecule 1 (ICAM1) using HepaRG (AID 2283507)
Method in brief: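 Differentiated HepaRG cells in serum-free induction medium were exposed in duplicate for 48 h to eight half-log concentrations up to 100 uM in 0.5% DMSO. Transcript levels were measured by qRT-PCR normalized to ACTB, GAPDH and POLR2A; bidirectional fits relative to DMSO.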

[9] = read-out: Insulin-like growth factor-binding protein 1 (IGFBP1), IGFBP1 (gene 3484); assay: LTEA_HepaRG_IGFBP1: Life Technologies and Expression Analysis (LTEA) Assay for Insulin-like growth factor-binding protein 1 (IGFBP1) using HepaRG (AID 2283508)
Method in brief: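 Differentiated human HepaRG cells in serum-free induction medium were exposed in duplicate for 48 h to eight concentrations, top 100 uM with half-log dilutions, in 0.5% DMSO. Transcript levels came from qRT-PCR normalised to ACTB, GAPDH and POLR2A, fitted bidirectionally against DMSO.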

[10] = read-out: Interleukin 6 (IL6), IL6 (gene 3569); assay: LTEA_HepaRG_IL6: Life Technologies and Expression Analysis (LTEA) Assay for Interleukin 6 (IL6) using HepaRG (AID 2283509)
Method in brief: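 HepaRG, ~100,000 cells/well, 48 h pre-culture; serum-free induction medium; cmpd 8-pt half-log from 100 uM, 0.5% DMSO, duplicate, 48 h. Lysis in RLT, TaqMan qRT-PCR; gain or loss vs DMSO.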

[11] = read-out: Interleukin 6 Receptor (IL6R), IL6R (gene 3570); assay: LTEA_HepaRG_IL6R: Life Technologies and Expression Analysis (LTEA) Assay for Interleukin 6 Receptor (IL6R) using HepaRG (AID 2283510);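 for AC50: TaqMan qRT-PCR signal normalized to ACTB GAPDH and POLR2A housekeeping genes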
Method in brief: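 Concentration-response in human liver HepaRG cells: eight concentrations from 100 uM downward by half-logs, 48 h exposure, 0.5% DMSO vehicle. IL6R mRNA change measured by qRT-PCR and fitted in both directions relative to vehicle.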

[12] = read-out: Potassium channel subfamily K member 1 (KCNK1), KCNK1 (gene 3775); assay: LTEA_HepaRG_KCNK1: Life Technologies and Expression Analysis (LTEA) Assay for Potassium channel subfamily K member 1 (KCNK1) using HepaRG (AID 2283511)
Method in brief: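 Gain or loss of KCNK1 mRNA is the read-out, quantified by qRT-PCR against three housekeeping genes after 48 h chemical treatment of human HepaRG liver cells. Concentrations ran from 100 uM downward in half-log steps, vehicle 0.5% DMSO.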

[13] = read-out: Keratin 19 (KRT19), KRT19 (gene 3880); assay: LTEA_HepaRG_KRT19: Life Technologies and Expression Analysis (LTEA) Assay for Keratin 19 (KRT19) using HepaRG (AID 2283512)
Method in brief: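 Differentiated human HepaRG cells, plated 48 h, were exposed in duplicate for 48 h in serum-free induction medium to eight half-log concentrations up to 100 uM in 0.5% DMSO. KRT19 mRNA was quantified by qRT-PCR, normalized to ACTB, GAPDH and POLR2A, and fitted bidirectionally versus DMSO.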

[14] = read-out: JUN Transcription Factor, JUN (gene 3725); assay: LTEA_HepaRG_JUN: Life Technologies and Expression Analysis (LTEA) Assay for JUN Transcription Factor using HepaRG (AID 2283513)
Method in brief: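 Human HepaRG liver cells receive test chemicals in 0.5% DMSO for 48 h across an eight-point range topping at 100 uM. Expression changes in JUN are scored in both directions against the DMSO vehicle.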

[15] = read-out: Lipase C (LIPC), LIPC (gene 3990); assay: LTEA_HepaRG_LIPC: Life Technologies and Expression Analysis (LTEA) Assay for Lipase C (LIPC) using HepaRG (AID 2283514)
Method in brief: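 Read-out is LIPC transcript level by TaqMan qRT-PCR, normalized to three housekeeping genes, after 48 h chemical treatment of human HepaRG liver cells. Curves span eight concentrations topping at 100 uM; activity in either direction scored relative to 0.5% DMSO.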

[16] = read-out: Lipoprotein lipase (LPL), LPL (gene 4023); assay: LTEA_HepaRG_LPL: Life Technologies and Expression Analysis (LTEA) Assay for Lipoprotein lipase (LPL) using HepaRG (AID 2283515)
Method in brief: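 Read-out is LPL transcript level by qRT-PCR, normalized to three housekeeping genes and fitted bidirectionally against the DMSO control. Human HepaRG cells received chemicals for 48 h at up to 100 uM.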

[17] = read-out: MicroRNA 122 (MIR122), gene 406906; assay: LTEA_HepaRG_MIR122: Life Technologies and Expression Analysis (LTEA) Assay for MicroRNA 122 (MIR122) using HepaRG (AID 2283516); note: the transcript read is the microRNA miR-122
Method in brief: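 HepaRG, 48 h exposure, 8-pt half-log from 100 uM, 0.5% DMSO; TaqMan qRT-PCR; bidirectional fit vs DMSO.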

[18] = read-out: matrix metalloproteinase-10 (MMP10), MMP10 (gene 4319); assay: LTEA_HepaRG_MMP10: Life Technologies and Expression Analysis (LTEA) Assay for matrix metalloproteinase-10 (MMP10) using HepaRG (AID 2283517)
Method in brief: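 Gain or loss of MMP10 mRNA is fitted relative to the 0.5% DMSO vehicle. The human hepatic line HepaRG receives a 48-hour serum-free exposure, in duplicate, with a maximum concentration of 100 uM.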

[19] = read-out: Insulin Like Growth Factor 1 (IGF1), IGF1 (gene 3479); assay: LTEA_HepaRG_IGF1: Life Technologies and Expression Analysis (LTEA) Assay for Insulin Like Growth Factor 1 (IGF1) using HepaRG (AID 2283506)
Method in brief: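 Using human HepaRG liver cells, IGF1 transcript induction or suppression is measured 48 h after dosing across eight concentrations capped at 100 uM. Values derive from bidirectional concentration-response fitting with DMSO as baseline.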

Measured: AC50

Hypoxia-inducible factor 1-alpha (Homo sapiens), sequence (Q16665 whole entry, looked up): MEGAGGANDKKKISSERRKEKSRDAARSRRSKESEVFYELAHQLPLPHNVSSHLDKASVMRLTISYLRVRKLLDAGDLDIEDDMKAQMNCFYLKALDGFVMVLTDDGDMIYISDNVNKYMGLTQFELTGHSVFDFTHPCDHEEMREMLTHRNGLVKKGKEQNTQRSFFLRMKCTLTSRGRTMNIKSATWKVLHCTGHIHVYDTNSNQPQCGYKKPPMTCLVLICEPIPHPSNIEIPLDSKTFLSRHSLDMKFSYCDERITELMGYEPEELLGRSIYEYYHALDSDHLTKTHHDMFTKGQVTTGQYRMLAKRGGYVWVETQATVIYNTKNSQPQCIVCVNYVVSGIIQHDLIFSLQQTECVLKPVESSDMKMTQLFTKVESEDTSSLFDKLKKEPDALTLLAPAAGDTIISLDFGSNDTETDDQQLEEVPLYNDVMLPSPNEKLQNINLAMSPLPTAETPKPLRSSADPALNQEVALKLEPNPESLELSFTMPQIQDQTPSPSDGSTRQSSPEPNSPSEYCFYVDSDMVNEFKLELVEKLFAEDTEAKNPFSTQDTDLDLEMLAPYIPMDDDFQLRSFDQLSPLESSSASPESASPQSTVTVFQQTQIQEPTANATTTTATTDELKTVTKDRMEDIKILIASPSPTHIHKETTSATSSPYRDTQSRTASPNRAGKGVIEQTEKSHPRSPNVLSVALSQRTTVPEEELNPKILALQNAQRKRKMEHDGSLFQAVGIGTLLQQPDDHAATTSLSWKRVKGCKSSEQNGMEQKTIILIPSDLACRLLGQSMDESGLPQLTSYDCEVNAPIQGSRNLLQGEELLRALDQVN

CCCCOCCO
not listed: [19]
inactive: all other assays above

Cc1oc(-c2ccccc2)nc1CCOc1ccc(C[C@H](Nc2ccccc2C(=O)c2ccccc2)C(=O)O)cc1
active: [1] 64 µM | [2] 0.0219 µM | [4] 27.9 µM | [5] 16.2 µM | [7] 22.8 µM | HGF (gene 3082) 15.8 µM | [19] 12.4 µM | [9] 30.9 µM | [10] 26.3 µM | [11] 30.6 µM | [12] 15.8 µM | [13] 13.2 µM | [14] 16.5 µM | [18] 25 µM
inactive: [3] | [15] | [16] | [17]

CC(O)CO (stereo unspecified)
not listed: [8] | [19]
inactive: all other assays above

CC[C@H](c1ccc(O)cc1)[C@@H](CC)c1ccc(O)cc1
inactive: [4] | HGF (gene 3082) | [12] | [15] | [17] | [18]
active: [1] 79.8 µM | [2] 66.3 µM | [3] 70.2 µM | [5] 94.4 µM | [7] 79.4 µM | [19] 86.3 µM | [9] 68.1 µM | [10] 77.3 µM | [11] 73.8 µM | [13] 90.8 µM | [14] 96.5 µM | [16] 75.7 µM

CCC(=C(c1ccc(O)cc1)c1ccc(OCCN(C)C)cc1)c1ccccc1
active: [2] 93 µM | [5] 69.4 µM | [6] 83.8 µM | [7] 91.7 µM | [9] 76.5 µM | [10] 91.8 µM | [11] 93.2 µM | [14] 89.3 µM | [17] 88.8 µM | [18] 72.4 µM
inactive: [1] | [3] | [4] | HGF (gene 3082) | [12] | [13] | [15] | [16]

OCCC(F)(F)C(F)(F)C(F)(F)C(F)(F)C(F)(F)C(F)(F)F
inactive: all assays above
